Screening results deposited in PubChem BioAssay by Broad Institute.
Mot1-301 SUMO – inhibitors of SUMOylation pathway: yeast Mot1-301 growth rescue; 320,000 compounds, 1% hits; S. cerevisiae Mot1-301 growth rescue, ATP luminescence, 38.5C; percent above DMSO median, 100 means doubled; growth rescue, % at 18.8 µM;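 active = every valid replicate shows activation above 250% relative to neutral control wells; inactive = the rest, any valid replicate at or below 250%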;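 also: OY570 slx delta 5 strain wells were the positive control but not used for scaling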
HIF activator – HIF pathway transcriptional activation; activation, % at 7.5 µM (by protocol); 300,000 compounds, 0.32% hits; U2OS HRE-luciferase reporter, luminescence; normalized: DMSO 0%, desferrioxamine 100%;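 active = mean activation of at least 10% of the iron chelator positive control signal, with at least half of replicates also reaching 10%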
ALR H2O2 inh – inhibitors of human sulfhydryl oxidase ALR. inhibition, % (no concentration beside the values). P55789. purified ALR, DTT oxidation, H2O2 HRP-luminol luminescence. 290,000 compounds, 3.8% hits. AID 485317;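 active = mean replicate inhibition above about 79%, with every replicate also reaching it, limit read from the data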
Target sequence (P55789 whole entry, looked up): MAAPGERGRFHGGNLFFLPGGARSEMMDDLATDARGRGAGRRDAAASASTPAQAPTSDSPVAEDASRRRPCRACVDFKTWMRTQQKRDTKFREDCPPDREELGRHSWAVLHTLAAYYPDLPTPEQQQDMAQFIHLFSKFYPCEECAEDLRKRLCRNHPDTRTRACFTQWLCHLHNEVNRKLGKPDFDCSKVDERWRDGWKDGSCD
AI-2 QS modul – modulates the Vibrio harveyi AI-2 quorum sensing system; Vibrio harveyi JMH597 AI-2 luminescence/OD600 ratio, 9 h; active compounds read low; strain lacks LuxN and CqsS sensors; 0 = neutral-control median; activity change, % at 7.5 µM; 300,000 compounds, 0.4% hits; in the data active = activity change below about -75%, passing the limit was not always enough;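 also: luminescence divided by OD600 gain over 9 h not by final OD600 alone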
* hit, by the source's call. Only some compounds are listed: those with a hit (about 4.8% of all), similar ones and a draw of the others.

For COc1ccc(S(=O)(=O)N2CCOCC2)cc1NC(=O)c1cc2c(s1)CCCC2 the results were Mot1-301 SUMO -1, HIF activator -6, ALR H2O2 inh -3 and AI-2 QS modul 29.
`CCc1cc(-c2n[nH]c(=S)n2N)n(C)n1` gave Mot1-301 SUMO 3, HIF activator -1, ALR H2O2 inh 95* and AI-2 QS modul 9.
For O=C(CCc1ccc(O)c(O)c1)NNC(=S)NCCc1ccccc1 the results were Mot1-301 SUMO -15, HIF activator 0, ALR H2O2 inh 99* and AI-2 QS modul -4.
`Fc1ccc(-c2nc3c(-c4ccc(F)cc4)cnn3cc2CCN2CCOCC2)cc1` gave Mot1-301 SUMO 8, HIF activator 0, ALR H2O2 inh -1 and AI-2 QS modul 10.
For O=C(/C=C/c1ccc(Cl)cc1)N1CCOCC1 the results were Mot1-301 SUMO -7, HIF activator -9, ALR H2O2 inh 8 and AI-2 QS modul 32.
NC(=S)Nc1ccc2cn[nH]c2c1 was read as Mot1-301 SUMO -2, HIF activator 1 and AI-2 QS modul 22.
For CCOc1ccc(-c2cc(C(=O)NN)[nH]n2)cc1 the results were Mot1-301 SUMO 253, HIF activator 1, ALR H2O2 inh 99* and AI-2 QS modul 4.
For COc1ccc(CN(C)c2ncnc3sccc23)c(OC)c1OC the results were Mot1-301 SUMO -35, HIF activator 6, ALR H2O2 inh -1 and AI-2 QS modul 40.
Cc1cc(/C=C(/C#N)C(=O)O)c(C)n1-c1cccc2ccccc12 was read as Mot1-301 SUMO 86, HIF activator 0, ALR H2O2 inh 96* and AI-2 QS modul 34.
CC1(CCC(=O)N2CCCC(Nc3ccc(F)cc3)C2)CC1 (stereo unspecified) was read as Mot1-301 SUMO -14, HIF activator 0, ALR H2O2 inh 98* and AI-2 QS modul 21.
Screening O=C(c1ccc(F)cc1)c1cnc(Nc2ccccc2)s1 returned Mot1-301 SUMO 4, HIF activator 3, ALR H2O2 inh -4 and AI-2 QS modul 18.
For OCCn1c(-c2ccc3c(c2)OCO3)csc1=Nc1ccccc1 the results were Mot1-301 SUMO 56, HIF activator 3 and AI-2 QS modul 8.
Screening COc1ccccc1/C=C/C(=O)OCC(=O)N1CCc2ccccc21 returned Mot1-301 SUMO 21.
`Cc1ccc([N+](=O)[O-])cc1S(=O)(=O)Nc1cccc(S(=O)(=O)NC2=NCCC2)c1` gave Mot1-301 SUMO -10.
C/C(=N\NC(=O)C(c1ccccc1)c1ccccc1)c1ccc(O)cc1 was read as Mot1-301 SUMO 8, HIF activator -1, ALR H2O2 inh 90* and AI-2 QS modul 9.
`O=C(O)c1ccc(/C=C2\SC(=S)N(NC(=O)c3ccccc3)C2=O)cc1` gave Mot1-301 SUMO -8, HIF activator -1, ALR H2O2 inh 19 and AI-2 QS modul 54.
For COc1cccc(/C=C2\NC(=O)NC2=O)c1O the results were Mot1-301 SUMO -6, HIF activator 1, ALR H2O2 inh 71 and AI-2 QS modul 17.
Screening CC1CN(S(=O)(=O)c2cccc(C(=O)N(Cc3nnc(-c4ccccc4Cl)o3)C3CC3)c2)CC(C)O1 (stereo unspecified) returned Mot1-301 SUMO -6, HIF activator 0, ALR H2O2 inh -2 and AI-2 QS modul 5.
For Cc1ccn2c(Nc3ccc4c(c3)OCO4)c(-c3ccc(O)cc3)nc2c1 the results were Mot1-301 SUMO 1, HIF activator 0, ALR H2O2 inh 85* and AI-2 QS modul 16.
Screening Cc1ccc(/C=N\NC(=O)c2ccc3c(c2)OCO3)o1 returned Mot1-301 SUMO 241, HIF activator 1, ALR H2O2 inh 2 and AI-2 QS modul 20.
Screening Clc1cccc(CSc2nnc(-c3cccnc3)n2Cc2ccco2)c1 returned Mot1-301 SUMO -12, HIF activator 0, ALR H2O2 inh 3 and AI-2 QS modul -17.
For Cc1cc(C)nc(NC(=O)c2c(F)c(F)c(F)c(C(=O)Nc3cc(C)cc(C)n3)c2F)c1 the results were Mot1-301 SUMO -8, HIF activator 0, ALR H2O2 inh 73 and AI-2 QS modul 29.
`O=S(=O)(NC1CCSc2ccccc21)c1ccc(Cl)nc1` (stereo unspecified) gave Mot1-301 SUMO -13, HIF activator 0, ALR H2O2 inh -24 and AI-2 QS modul 1.
